In PubChem BioAssay AID1159580 (chemical genetic matrix, 2015):
Out of some 5,500 compounds screened, about 2,000 (36%) were called active. Another 18% or so got no clear call; they are omitted. Cut-off read from the data, not from the text of the source: active = normalized growth mostly below about 0.91 (no sharp cut-off); inconclusive = no clear call, values can overlap the other calls; inactive = mostly above about 0.92. Some of the results follow.

Test: chemical genetic growth profiling, strain panel (AID 1159580);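 note: tested at 20 µM; growth read once vehicle control cultures reached saturation at 30 °C; 1 = growth at the plate median or of vehicle wells; lower values mean less growth of the strain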
Details: S. cerevisiae deletion strains, growth OD

Measured: normalized growth

NC(N)=NOCCC(N)C(=O)O (stereo not given)
inactive: locus YAL040C, strain CLN3, stronger effect = lower value 0.988 | locus YER002W, strain NOP16, stronger effect = lower value 0.98 | locus YGR078C, strain PAC10, stronger effect = lower value 0.996 | locus YGR229C, strain SMI1, stronger effect = lower value 1.01 | locus YMR263W, strain SAP30, stronger effect = lower value 0.98 | locus YNL175C, strain NOP13, stronger effect = lower value 0.984 | locus YNL197C, strain WHI3, stronger effect = lower value 0.984 | locus YNL224C, strain SQS1, stronger effect = lower value 0.999 | locus YOR083W, strain WHI5 (second series), stronger effect = lower value 0.975 | locus YPL241C, strain CIN2, stronger effect = lower value 0.996
